According to PubChem BioAssay (NCI):
About 83,000 compounds went through this panel and 20% of them were active in at least one assay; those are over-represented in the sample as a whole.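 Values shown are percent growth following 48 h exposure of cells in 96-well plates to a single concentration of compound; below 10 was considered active.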 The source made the active and inactive calls.

system: COLO 205 colon; assay: NCI-60 one-dose screen, 48 h (100 = growth as untreated, 0 = no growth, -100 = all killed); details: 10 µM unless noted

SMILES | growth
COc1ccc2nc(-c3ccc(Cl)cc3)cc(-c3nnc(SCC(=O)Nc4ccc(/C(C)=N\O)cc4)o3)c2c1 | 56.1% (inactive)
C/C(=C\c1cnc(C)s1)[C@@H]1C[C@@H]2O[C@@H]2CCC[C@H](C)[C@H](O)[C@@H](C)C(=O)C(C)(C)[C@@H](O)CC(=O)O1 | -8.64% (active)
O=C(/C(=C\c1c(-c2ccccc2)[nH]c2ccccc12)S(=O)(=O)c1ccccc1)c1ccccc1 | 70.8% (inactive)
O=c1[nH]c(-c2cccc(F)c2)cc2cc(F)ccc12 | -2.11% (active)
O=C1CS/C(=N/c2nnc(-c3ccc(O)cc3)s2)N1 | 97.7% (inactive)
C[C@H](Oc1cc(-c2cnn(C3CCNCC3)c2)cnc1N)c1c(Cl)ccc(F)c1Cl | 46.3% (inactive)
COCCOCCOCc1n(Cc2ccc3ccccc3n2)c2ccccc2[n+]1Cc1ccc2ccccc2n1 | -31.4% (active)
CCOC(=O)c1cnn(-c2nc(-c3ccc(F)cc3)c(C#N)c(N3CCOCC3)n2)c1N | 107% (inactive)
CC(=O)c1c(OCC#N)ccc2c(C)cc(=O)oc12 | 104% (inactive)
CN(CCC#N)C(=O)Nc1ccccc1 | 112% (inactive)
C#Cc1ccccc1NC(=O)c1sc2nc3c(cc2c1N)CCCCC3 | 105% (inactive)
COCCOC(=O)COc1ccc(OC)cc1 | 115% (inactive)
C#C[C@@]1(O)[C@@H](CO)O[C@@H](n2cnc3c(-c4ccccc4)ncnc32)[C@@H]1O | 109% (inactive)
COc1cc(NCC(=O)Nc2cc(Nc3ccc(C)cc3)ncn2)c(Cl)c(OC)c1Cl | 85.8% (inactive)
COc1ccc2oc(=O)cc(-c3c(C#N)c(N)n4nc(N)c(C#N)c4c3C#N)c2c1 | 108% (inactive)
O=C1NC(SCc2ccc(F)cc2)=N/C1=C/c1cccc(OCc2ccc(Cl)cc2)c1 | 55.3% (inactive)
COc1ccc(Nc2nc(SCC(C)C)nc(-c3ccc(F)cc3)c2C#N)cc1 | 72.4% (inactive)
COC(=O)/C=C1\SC(=Nc2ccc(F)cc2)N(CCc2c[nH]c3ccccc23)C1=O | 126% (inactive)
Nc1c(C(=O)Nc2ccccc2)sc2nc3c(cc12)CN(C(=O)OCc1ccccc1)CC3 | 55.3% (inactive)

SMILES | growth
COc1ccc(C2=NN(c3ccc(S(N)(=O)=O)cc3)C(c3ccc(Cl)cc3)C2)c(O)c1 (centres undefined) | 69.7% (inactive)
COc1ccc(C(C)c2cc(OC)c(OC)c(OC)c2)cc1 (centres undefined) | -15.2% (active)
COc1ccc(-n2nc(C(=O)NCC(=O)O)nc2-c2ccccc2)cc1 | 124% (inactive)
CCOC(=O)C1=C(C)n2nc(CC#N)c(C#N)c2NC1c1ccc(Cl)cc1 (centres undefined) | 103% (inactive)
Nc1c(C(=O)Nc2ccccn2)sc2nc3c(cc12)CCCC3 | 49.5% (inactive)
CCN1CCC[C@H]1c1cc(O)c2c(c1OC)C[C@H]1C[C@H]3[C@H](N)C(=O)C(C(N)=O)=C(O)[C@@]3(O)C(=O)C1=C2O | -18.7% (active)
Cc1cc(O)cc(O)c1N=NC1=NCCS1 | 100% (inactive)
COC(=O)c1cncc(C(=O)Nc2ccc(-n3cnc4ccccc43)cc2)c1 | 106% (inactive)
CNc1cccc2c1C(=O)c1cccc(N)c1C2=O | 7.33% (active)
O=S(=O)(Nc1nccs1)c1ccc(Nc2nc(-c3ccncc3)cs2)cc1 | 93.2% (inactive)
CN1C(=O)c2cc(Cl)nc3c(NC(=O)c4cccc(Cl)c4)c(Cl)c(NC(=O)c4cccc(Cl)c4)c1c23 | 1.5% (active)
O=C(O)COc1ccc2c(=O)c3sc4c(=O)c5ccccc5c(=O)c4c3c(=O)c2c1 | -46.2% (active)
O=C(Nc1nc(-c2ccccc2)cs1)c1cc(-c2ccc(Br)cc2)nc2ccccc12 | 56.2% (inactive)
Cc1cc(Nc2nc(SCc3ccc(C(=O)Nc4ccc(F)cc4N)cc3)nn3cccc23)n[nH]1 | -39.9% (active)
O=C1NCc2ccc3c(-c4cccc(Cl)c4)c[nH]c3c21 | -27% (active)
O=C(CN1N=C(c2ccc(F)cc2)CCC1=O)Nc1nccs1 | 113% (inactive)
O=C1Nc2ccc(Cl)cc2/C1=N/c1nc(-c2ccc(F)cc2)cs1 | 31.4% (inactive)
OCCNc1nc(NCCO)nc(Nc2ccc(C3=NN(c4cc(Cl)cc(Cl)c4)C(c4ccc(Cl)cc4)C3)cc2)n1 (centres undefined) | 7.12% (active)

system: DU-145 prostate; assay: as above; details: 10 µM unless noted

SMILES | growth
COc1ccc2nc(-c3ccc(Cl)cc3)cc(-c3nnc(SCC(=O)Nc4ccc(/C(C)=N\O)cc4)o3)c2c1 | 25.9% (inactive)
C/C(=C\c1cnc(C)s1)[C@@H]1C[C@@H]2O[C@@H]2CCC[C@H](C)[C@H](O)[C@@H](C)C(=O)C(C)(C)[C@@H](O)CC(=O)O1 | 2.1% (active)
O=C(/C(=C\c1c(-c2ccccc2)[nH]c2ccccc12)S(=O)(=O)c1ccccc1)c1ccccc1 | 68.5% (inactive)
O=c1[nH]c(-c2cccc(F)c2)cc2cc(F)ccc12 | 30.1% (inactive)
O=C1CS/C(=N/c2nnc(-c3ccc(O)cc3)s2)N1 | 110% (inactive)
C[C@H](Oc1cc(-c2cnn(C3CCNCC3)c2)cnc1N)c1c(Cl)ccc(F)c1Cl | 77.8% (inactive)
COCCOCCOCc1n(Cc2ccc3ccccc3n2)c2ccccc2[n+]1Cc1ccc2ccccc2n1 | 35.4% (inactive)
CCOC(=O)c1cnn(-c2nc(-c3ccc(F)cc3)c(C#N)c(N3CCOCC3)n2)c1N | 102% (inactive)
CC(=O)c1c(OCC#N)ccc2c(C)cc(=O)oc12 | 114% (inactive)
CN(CCC#N)C(=O)Nc1ccccc1 | 115% (inactive)
C#Cc1ccccc1NC(=O)c1sc2nc3c(cc2c1N)CCCCC3 | 104% (inactive)
COCCOC(=O)COc1ccc(OC)cc1 | 103% (inactive)
C#C[C@@]1(O)[C@@H](CO)O[C@@H](n2cnc3c(-c4ccccc4)ncnc32)[C@@H]1O | 109% (inactive)
COc1cc(NCC(=O)Nc2cc(Nc3ccc(C)cc3)ncn2)c(Cl)c(OC)c1Cl | 102% (inactive)
COc1ccc2oc(=O)cc(-c3c(C#N)c(N)n4nc(N)c(C#N)c4c3C#N)c2c1 | 106% (inactive)
O=C1NC(SCc2ccc(F)cc2)=N/C1=C/c1cccc(OCc2ccc(Cl)cc2)c1 | 80.6% (inactive)
COc1ccc(Nc2nc(SCC(C)C)nc(-c3ccc(F)cc3)c2C#N)cc1 | 79.4% (inactive)
COC(=O)/C=C1\SC(=Nc2ccc(F)cc2)N(CCc2c[nH]c3ccccc23)C1=O | 102% (inactive)
Nc1c(C(=O)Nc2ccccc2)sc2nc3c(cc12)CN(C(=O)OCc1ccccc1)CC3 | 59.4% (inactive)

SMILES | growth
COc1ccc(C2=NN(c3ccc(S(N)(=O)=O)cc3)C(c3ccc(Cl)cc3)C2)c(O)c1 (centres undefined) | 99.2% (inactive)
COc1ccc(C(C)c2cc(OC)c(OC)c(OC)c2)cc1 (centres undefined) | 9.97% (active)
COc1ccc(-n2nc(C(=O)NCC(=O)O)nc2-c2ccccc2)cc1 | 111% (inactive)
CCOC(=O)C1=C(C)n2nc(CC#N)c(C#N)c2NC1c1ccc(Cl)cc1 (centres undefined) | 97.2% (inactive)
Nc1c(C(=O)Nc2ccccn2)sc2nc3c(cc12)CCCC3 | 72% (inactive)
CCN1CCC[C@H]1c1cc(O)c2c(c1OC)C[C@H]1C[C@H]3[C@H](N)C(=O)C(C(N)=O)=C(O)[C@@]3(O)C(=O)C1=C2O | 1.87% (active)
Cc1cc(O)cc(O)c1N=NC1=NCCS1 | 103% (inactive)
COC(=O)c1cncc(C(=O)Nc2ccc(-n3cnc4ccccc43)cc2)c1 | 105% (inactive)
CNc1cccc2c1C(=O)c1cccc(N)c1C2=O | 40.1% (inactive)
O=S(=O)(Nc1nccs1)c1ccc(Nc2nc(-c3ccncc3)cs2)cc1 | 106% (inactive)
CN1C(=O)c2cc(Cl)nc3c(NC(=O)c4cccc(Cl)c4)c(Cl)c(NC(=O)c4cccc(Cl)c4)c1c23 | 4.2% (active)
O=C(O)COc1ccc2c(=O)c3sc4c(=O)c5ccccc5c(=O)c4c3c(=O)c2c1 | -89.6% (active)
O=C(Nc1nc(-c2ccccc2)cs1)c1cc(-c2ccc(Br)cc2)nc2ccccc12 | 68.7% (inactive)
Cc1cc(Nc2nc(SCc3ccc(C(=O)Nc4ccc(F)cc4N)cc3)nn3cccc23)n[nH]1 | 20.1% (inactive)
O=C1NCc2ccc3c(-c4cccc(Cl)c4)c[nH]c3c21 | 23.3% (inactive)
O=C(CN1N=C(c2ccc(F)cc2)CCC1=O)Nc1nccs1 | 118% (inactive)
O=C1Nc2ccc(Cl)cc2/C1=N/c1nc(-c2ccc(F)cc2)cs1 | 69.8% (inactive)
OCCNc1nc(NCCO)nc(Nc2ccc(C3=NN(c4cc(Cl)cc(Cl)c4)C(c4ccc(Cl)cc4)C3)cc2)n1 (centres undefined) | 0.477% (active)
